This is one part of a sample in which hits are shown more often than they occur.
HIV RNase H inh-1 = inhibitors of HIV-1 reverse transcriptase RNase H; P04585; RT-RNase H RNA/DNA duplex cleavage, fluorescence; inhibition, % at 10 µM; 65,000 tested, 1.9% active; in the data active = inhibition above about 50%
HIV RNase H inh-2 = confirmation of HIV-1 reverse transcriptase RNase H inhibitors. Recombinant RT RNase H, fluorescent RNA/DNA duplex cleavage. AID 651. 1,000 tested, 39% active. shares compounds with HIV RNase H inh-1. inhibition, % at 10 µM; in the data active = inhibition above about 48%; inconclusive = no clear call, values can overlap the other calls
An asterisk follows results filed as active; u = inconclusive.

SMILES | HIV RNase H inh-1 | others
O=C(CSc1nnnn1-c1ccccc1)Nc1nsc(-c2ccccc2)n1 | -6.3
CCc1ccc(C2C(C#N)=C(N)SC(N)=C2C#N)cc1 | 69.9* | HIV RNase H inh-2=18.3
CCn1c(=O)c(C(=O)Nn2c(C)nc3ccccc3c2=O)c(O)c2ccccc21 | -32.0
NC(=O)Cc1c[nH]c2cccc(O)c12 | -4.5
O=C(O)c1cccc(NC(=O)c2cccc(S(=O)(=O)N3CCCCC3)c2)c1 | -9.3
CCCOC(=O)C1=C(C)NC2=C(C(=O)CCC2)C1c1cccc(OC)c1OC (stereo not given) | -3.4
COc1ccc(Br)cc1C1CC(=O)N2CN(C)CSC2=C1C#N (stereo not given) | 80.0* | HIV RNase H inh-2=64.4*
CCCOc1ccc(C2C(C#N)=C(N)Oc3nc[nH]c(=O)c32)cc1OC (stereo not given) | -9.9
COC(=O)c1cc(Br)c(=O)n(Cc2ccc3c(c2)OCO3)c1 | -5.2
CCOc1cc(/C=N/n2cnnc2)ccc1O | -4.5
CC(C)Oc1ccc(-c2nn(-c3ccccc3)cc2/C=c2\sc3ncnn3c2=O)cc1 | 70.2* | HIV RNase H inh-2=u
Cc1cc(C)cc(Nc2ncc3c(n2)CC(c2ccco2)CC3=O)c1 (stereo not given) | -11.5
O=C1CC(Sc2nnc(-c3ccccc3)o2)C(=O)N1c1ccccc1 (stereo not given) | 52.0* | HIV RNase H inh-2=18.8
CCc1c(C)sc(NC(=O)CC#N)c1C#N | 37.7
CN(C)c1ccc(NC(=O)CN2C(=O)CC(c3ccccc3)=Nc3ccccc32)cc1 | 88.7* | HIV RNase H inh-2=40.7
COc1cccc(OC)c1-c1nn2c(-c3cc(-c4ccccc4)n[nH]3)nnc2s1 | 89.1* | HIV RNase H inh-2=65.7*
COc1ccccc1-n1c(CNC(=O)c2ccco2)nnc1SCC(=O)Nc1ccc(F)cc1 | -12.4
COc1ccccc1N1CCN(C(=O)c2cc(-c3ccc(Cl)cc3)on2)CC1 | -3.8
O=C(Nc1ccccc1)c1ccc(S(=O)(=O)N2CCCC2)cc1 | 2.0
CC(C(=O)NC1CCCC1)N(C(=O)c1snc(C(N)=O)c1N)c1ccc2c(c1)OCCO2 (stereo not given) | -0.5
Cc1csc2nc(=O)c3ccccc3n12 | -10.5
COc1ccccc1OCc1nnc(SCC(=O)NCc2ccco2)n1Cc1ccco1 | 65.5* | HIV RNase H inh-2=20.4
CC(=O)C(=[N+]=[N-])C(=O)NCc1ccccc1 | 1.1
CCCCn1c(=O)c(C(=O)Nc2nc3ccccc3[nH]2)c(O)c2ccccc21 | 21.9
CCN(CCCNC(=O)CN1C(=O)COc2ccccc21)c1cccc(C)c1 | 18.1
SMILES | HIV RNase H inh-1 | others
Cc1ccc2c(SCC(=O)NCc3ccco3)nc(-c3ccc(F)cc3)nc2c1 | 75.1* | HIV RNase H inh-2=54.8*
OCCn1c(CSc2nnc(-c3ccco3)n2-c2ccccc2)nc2ccc(Cl)cc21 | 79.6* | HIV RNase H inh-2=1.1
O=C(Nc1nnc(CC(=O)N2CCCC2)s1)c1cnccn1 | -2.8
COc1ccc(Cn2nnnc2C(c2ccc(C)cc2)N2CCN(C3CCCC3)CC2)cc1 (stereo not given) | 2.9
COc1ccc(C)cc1NC(=O)CSc1nnc(COc2ccc(C)cc2)n1Cc1ccco1 | -5.6
COc1ccccc1NC(=O)c1ccc(NC(=O)CSc2nnnn2C)cc1 | -0.1
CCCn1c(SCc2cc(=O)oc3ccc4ccccc4c23)n[nH]c1=O | 12.4
c1ccc(-n2ncc3c2ncn2nc(-c4ccco4)nc32)cc1 | 60.0* | HIV RNase H inh-2=67.7*
CN1C(=O)c2oc3ccc(Br)cc3c(=O)c2C1c1ccncc1 (stereo not given) | -0.9
CCN(CC)S(=O)(=O)c1ccc2oc(SCC3CN=C(c4ccc(OC)cc4)S3)nc2c1 (stereo not given) | 58.6* | HIV RNase H inh-2=6.2
CCOC(=O)c1c(NC(=O)c2ccc(-n3cnnn3)cc2)sc2c1CCCC2 | 85.7* | HIV RNase H inh-2=96.4*
CC(=O)Nc1cccc(-c2nnc(SCc3ccccc3C#N)n2C)c1 | 9.4
CC(OC(=O)c1ccccc1NCc1ccco1)C(=O)Nc1ncc(Cl)cc1Cl (stereo not given) | -18.5
CC1(C(=O)O)CCC(C(=O)N2CCOCC2)C1(C)C (stereo not given) | -3.0
CC1CN(C(=O)Nc2ccc3snnc3c2)c2ccccc21 (stereo not given) | -8.0
c1ccc(-n2nnnc2SCc2cccc3nsnc23)cc1 | -10.3
Cc1occc1-c1nnc2sc(-c3ccc(-c4ccc(Cl)cc4)o3)nn12 | 24.4
COC(=O)c1ccccc1NC(=O)c1ccc2c(c1)C(=O)N(Cc1ccco1)C2=O | 60.9* | HIV RNase H inh-2=94.3*
COc1ccccc1C(=O)N(Cc1nc(-c2ccc(Cl)cc2)no1)C(C)C | -18.8
O=C(c1ccco1)N1CCN(C(=O)c2cc(-c3ccccn3)nc3ccc(Cl)cc23)CC1 | 69.1* | HIV RNase H inh-2=1.2
CCc1cc2c(CN3CCN(CC)CC3)cc(=O)oc2cc1O | -3.0
CCc1ccc2oc(=O)cc(CN3CCN(c4ccc(F)cc4)CC3)c2c1 | 11.0
CSc1nc(-c2ccco2)nn1C(=O)c1ccco1 | 6.2
CCN1CCN(C(c2cccc(OC)c2)c2sc3nc(C)nn3c2O)CC1 (stereo not given) | -27.5
N#CC1=C2SCN(c3ccccc3)CN2C(=O)CC1c1c(Cl)cccc1Cl (stereo not given) | 38.2
SMILES | HIV RNase H inh-1 | others
CCC(C)NC(=O)c1c(C)cc(=O)oc1C (stereo not given) | 9.5
COc1ccc2[nH]c(=O)c(CNC3CCCCC3)cc2c1 | -2.6
O=S(=O)(c1cccs1)N1CCCc2ccccc21 | -86.7
COc1ccc(-c2noc(CN(C(=O)C(C)(C)C)C(C)C)n2)cc1 | 0.6
CC(C)OC(=O)Cn1cnc2ccc(Br)cc2c1=O | -11.5
Cc1ccc(C)n1-c1cccc(N)c1 | 19.8
CCCCc1nc2sc3c(c2c(=O)[nH]1)CCC3 | -9.2
Cc1cccc(C)c1NC(=O)CSCCO | -9.2
CCC1CCCCN1C(=O)CSc1nnc(CNC(=O)c2cc(OC)c(OC)c(OC)c2)o1 (stereo not given) | -6.0
CCOC(=O)c1c(NC(=O)c2ccco2)sc(C(=O)N2CCCC2)c1C | 0.5
Cn1nc(C(=O)Nc2c(-c3ccccc3)nc3sccn23)c2ccccc2c1=O | 7.4
Cc1csc(NC(=O)c2cccc(S(=O)(=O)N3CCCCC3)c2)n1 | -4.7
O=C(NCc1ccco1)C(c1cccnc1)N(C(=O)Cn1nnc2ccccc21)c1ccc(F)cc1 (stereo not given) | -8.2
CCc1nn(CCCC(=O)N2CCc3ccccc3C2)c(=O)c2cc3occc3n12 | -36.4
N#CC1=C2SCN(c3ccccc3)CN2C(=O)CC1c1cccs1 (stereo not given) | -5.3
N=C1C(c2ccccc2)=C(O)CN1Cc1ccco1 | -2.7
N#Cc1c(N2CCCCC2)nc(N2CCCCC2)c2c1CCN(Cc1ccccc1)C2 | 19.2
O=C(Nc1cccnc1)c1c(O)c2c(n(Cc3ccccc3)c1=O)CCCC2 | 68.4* | HIV RNase H inh-2=u
Cc1nn(-c2ccc(F)cc2)c2c1cc(C#N)c1nc3ccccc3n12 | 41.6
COc1ccccc1N1CCN(C(=O)c2cc(-c3ccc(C)cc3)on2)CC1 | -16.5
Cc1onc(-c2ccccc2)c1C(=O)Nc1sc2c(c1C(N)=O)CCC2 | -11.2
O=C(Nc1ccon1)c1cccc(S(=O)(=O)N2CCCC2)c1 | 1.6
COc1ccc2ccccc2c1C1CC(=O)N2CN(C)CSC2=C1C#N (stereo not given) | 68.1* | HIV RNase H inh-2=10.8
COc1ccccc1-c1cc(C(=O)N2CCN(c3ccccc3OC)CC2)no1 | 78.0* | HIV RNase H inh-2=47.4

Screening data as filed in PubChem.
